According to PubChem BioAssay (EPA / NIEHS):
Inconclusive results are not listed. The source made the active and inactive calls. How the source made its calls: active means hit-call score of the fitted dose curve at least 0.9, where 1 is the maximum; inconclusive means response in the unintended direction; inactive means score below 0.9.

Columns and labels:
[1] = biological target: human Neurotensin Receptor (NTS), NTSR1 (gene 4923) (UniProt P30989); experiment: NVS_GPCR_hNTS: NovaScreen (NVS) G Protein-Coupled Receptor Assay for human Neurotensin Receptor (NTS) (AID 2283279)
Outline: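 Compounds competed with a radiolabelled ligand for binding to CHO-derived human neurotensin receptor; bound signal counted after filtration, 1 h. Screened first at a single concentration of 25 uM in duplicate, then concentration series to 50 uM maximum for actives.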

[2] = biological target: rat Adrenergic Receptor, Alpha 2 (Adra2), Non-selective Binding, Adra2a (gene 25083) (UniProt P22909); experiment: NVS_GPCR_rAdra2_NonSelective: NovaScreen (NVS) G Protein-Coupled Receptor Assay for rat Adrenergic Receptor, Alpha 2 (Adra2), Non-selective Binding (AID 2283299)
Outline: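 Filter-based scintillation counting of radioligand binding to rat cortical membrane receptors, measured 1.25 hours post-dosing; loss of signal versus DMSO indicates displacement. Initial single-concentration duplicate at 25 uM, then concentration series.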

[3] = biological target: rat Serotonin, 5-Hydroxytryptamine Receptor (5HT), Non-Selective Binding, Htr1a (gene 24473) (UniProt P19327); experiment: NVS_GPCR_r5HT_NonSelective: NovaScreen (NVS) G Protein-Coupled Receptor Assay for rat Serotonin, 5-Hydroxytryptamine Receptor (5HT), Non-Selective Binding (AID 2283295)
Outline: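 Rat cortex membrane preparation incubated 1 h with radioligand and test chemical; bound radioactivity counted after filtration. Screening began in duplicate at 25 uM with concentration-series follow-up; fitting relative to DMSO.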

[4] = biological target: rat Adrenergic Receptor, Beta (Adrb), Non-selective Binding, Adrb1 (gene 24925) (UniProt P18090); experiment: NVS_GPCR_rAdrb_NonSelective: NovaScreen (NVS) G Protein-Coupled Receptor Assay for rat Adrenergic Receptor, Beta (Adrb), Non-selective Binding (AID 2283298)
Outline: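 Rat cortical membranes incubated 1 h with beta-adrenergic radioligand and test chemical; bound ligand measured by filtration and scintillation counting. Screen at 25 uM duplicate, then concentration series with 50 uM maximum; loss of signal versus DMSO.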

[5] = biological target: rat Serotonin, 5-Hydroxytryptamine Receptor 1 (5HT1), Non-Selective Binding, Htr1a (gene 24473) (UniProt P19327); experiment: NVS_GPCR_r5HT1_NonSelective: NovaScreen (NVS) G Protein-Coupled Receptor Assay for rat Serotonin, 5-Hydroxytryptamine Receptor 1 (5HT1), Non-Selective Binding (AID 2283286)
Outline: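 Binding of a radioligand to rat cortex membranes is read by filtration and scintillation counting after 1 h. Compounds were screened at 25 uM in duplicate. Actives were then titrated to a top of 50 uM. DMSO is the baseline.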

[6] = biological target: rat Adrenergic, Alpha 1A Receptor (Adra1A), Adra1a (gene 29412) (UniProt P43140); experiment: NVS_GPCR_rAdra1A: NovaScreen (NVS) G Protein-Coupled Receptor Assay for rat Adrenergic, Alpha 1A Receptor (Adra1A) (AID 2283296)
Outline: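 Filter radiodetection after 1 h competitive binding on CEC-pretreated rat cortical membranes. Duplicate single-point screening at 25 uM; active chemicals retested across concentration series.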

[7] = biological target: human Opioid Receptor Delta 1 (Opiate D1), OPRD1 (gene 4985) (UniProt P41143); experiment: NVS_GPCR_hOpiate_D1: NovaScreen (NVS) G Protein-Coupled Receptor Assay for human Opioid Receptor Delta 1 (Opiate D1) (AID 2283280)
Outline: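 Membrane preparations from CHO cells bearing the human receptor were incubated 1 h with test chemical, and bound radioligand was counted after filtration. Actives from 25 uM duplicate screening were retested in concentration-response.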

[8] = biological target: human Thromboxane A2 Receptor (TXA2), TBXA2R (gene 6915) (UniProt P21731); experiment: NVS_GPCR_hTXA2: NovaScreen (NVS) G Protein-Coupled Receptor Assay for human Thromboxane A2 Receptor (TXA2) (AID 2283282);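 further: actives reduce bound radioligand signal relative to DMSO baseline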
Outline: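 Biochem binding, human platelets, cell-free; competitive radioligand displacement; 1 h; filter radiodetection. 25 uM duplicate primary, conc. series secondary; DMSO neg. ctrl.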

[9] = biological target: mouse Cholecystokinin, CCK1 Receptor (CCKA), Cckar (gene 12425) (UniProt O08786); experiment: NVS_GPCR_mCCKAPeripheral: NovaScreen (NVS) G Protein-Coupled Receptor Assay for mouse Cholecystokinin, CCK1 Receptor (CCKA) (AID 2283285)
Outline: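 Chemicals were first screened in duplicate at 25 uM, with those meeting threshold (e.g., 30% inhibition) retested in singleton concentration series to 50 uM maximum. Binding of radioligand to mouse pancreatic membranes was read after 2 h by filtration and scintillation counting.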

[10] = tested on: 5-hydroxytryptamine receptor 2C (pig); experiment: NVS_GPCR_p5HT2C: NovaScreen (NVS) G Protein-Coupled Receptor Assay for pig Serotonin, 5-Hydroxytryptamine Receptor 2C (5HT2C) (AID 2283288)
Outline: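 Radioligand displacement on membranes from pig choroid plexus, detected by filter scintillation counting after 1 h. Tested first at a single 25 uM in duplicate, then in concentration-response for actives; DMSO served as baseline.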

[11] = biological target: guinea pig Serotonin, 5-Hydroxytryptamine Receptor 4 (5HT4), HTR4 (gene 100135548) (UniProt O70528); experiment: NVS_GPCR_g5HT4: NovaScreen (NVS) G Protein-Coupled Receptor Assay for guinea pig Serotonin, 5-Hydroxytryptamine Receptor 4 (5HT4) (AID 2283294)
Outline: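 Compounds first screened in duplicate at 25 uM, actives followed up in concentration series. Binding measured as displacement of specific radioligand from guinea pig striatal membranes, 1 h, filter-based scintillation read-out versus DMSO baseline.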

[12] = biological target: human Neurokinin, NK2 Receptor, TACR2 (gene 6865) (UniProt P21452); experiment: NVS_GPCR_hNK2: NovaScreen (NVS) G Protein-Coupled Receptor Assay for human Neurokinin, NK2 Receptor (AID 2283278);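 further: actives reduce bound radioligand signal relative to DMSO baseline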
Outline: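 Test chemicals displace a radioligand from receptor prepared from CHO cells in a cell-free format, read after 4 hours by scintillation counting on filters. Screening starts at 25 uM in duplicate, and active chemicals then go to concentration series.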

[13] = biological target: human Opioid Receptor Mu (Opiate Mu), OPRM1 (gene 4988) (UniProt P35372); experiment: NVS_GPCR_hOpiate_mu: NovaScreen (NVS) G Protein-Coupled Receptor Assay for human Opioid Receptor Mu (Opiate Mu) (AID 2283290);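 further: hits lower bound tracer signal versus DMSO meaning displacement of the ligand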
Outline: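 Here, radioligand binding to CHO-extracted receptor was measured after 2.5 h using filter-based scintillation detection. Initial single-concentration screening used 25 uM in duplicate with plate controls; confirmed actives went to concentration-response testing.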

[14] = biological target: guinea pig Bradykinin Receptor B2 (BK2), BDKRB2 (gene 100135486) (UniProt O70526); experiment: NVS_GPCR_gBK2: NovaScreen (NVS) G Protein-Coupled Receptor Assay for guinea pig Bradykinin Receptor B2 (BK2) (AID 2283292)
Outline: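 Guinea pig ileum membrane preparation incubated 1 h with radioligand and test chemical; bound counts measured after filtration. Primary duplicate screening at 25 uM, then singleton concentration series with a 50 uM top dose; DMSO as baseline.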

[15] = tested on: rat Adrenergic, Alpha 1B Receptor (Adra1B), gene 24173; experiment: NVS_GPCR_rAdra1B: NovaScreen (NVS) G Protein-Coupled Receptor Assay for rat Adrenergic, Alpha 1B Receptor (Adra1B) (AID 2283297)
Outline: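 Filter-binding radioligand competition on membranes from rat liver, read after 1 h by scintillation counting. Single-concentration duplicate screen at 25 uM, followed by concentration-response on actives, normalised to DMSO.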

Chain of rat Adrenergic Receptor, Alpha 2 (Adra2), Non-selective Binding, Adra2a (gene 25083) (P22909 whole entry, looked up): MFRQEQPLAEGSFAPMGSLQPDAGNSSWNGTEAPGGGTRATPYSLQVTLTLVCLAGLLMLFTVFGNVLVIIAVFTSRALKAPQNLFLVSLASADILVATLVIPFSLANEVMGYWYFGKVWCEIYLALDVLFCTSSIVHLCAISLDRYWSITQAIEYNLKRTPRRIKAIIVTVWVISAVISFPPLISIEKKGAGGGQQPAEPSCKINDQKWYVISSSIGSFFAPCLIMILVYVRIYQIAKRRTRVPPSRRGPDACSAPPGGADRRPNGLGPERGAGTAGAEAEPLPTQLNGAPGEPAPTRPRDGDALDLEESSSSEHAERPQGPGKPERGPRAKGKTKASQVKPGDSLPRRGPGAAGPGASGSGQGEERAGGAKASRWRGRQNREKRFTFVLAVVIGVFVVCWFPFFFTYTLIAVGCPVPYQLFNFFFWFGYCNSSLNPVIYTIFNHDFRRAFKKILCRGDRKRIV
Chain of rat Serotonin, 5-Hydroxytryptamine Receptor 1 (5HT1), Non-Selective Binding, Htr1a (gene 24473) (P19327 whole entry, looked up): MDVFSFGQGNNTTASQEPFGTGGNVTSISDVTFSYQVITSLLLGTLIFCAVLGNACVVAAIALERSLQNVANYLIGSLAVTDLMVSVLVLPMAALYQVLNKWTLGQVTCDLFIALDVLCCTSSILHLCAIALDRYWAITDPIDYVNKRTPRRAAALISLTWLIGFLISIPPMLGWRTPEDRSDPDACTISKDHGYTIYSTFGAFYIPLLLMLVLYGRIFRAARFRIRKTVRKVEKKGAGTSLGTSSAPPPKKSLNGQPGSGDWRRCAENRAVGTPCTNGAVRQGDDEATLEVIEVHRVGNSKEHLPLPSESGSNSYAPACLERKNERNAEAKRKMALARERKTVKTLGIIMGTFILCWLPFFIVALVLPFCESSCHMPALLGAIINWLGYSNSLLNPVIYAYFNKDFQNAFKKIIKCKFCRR
Chain of guinea pig Serotonin, 5-Hydroxytryptamine Receptor 4 (5HT4), HTR4 (gene 100135548) (O70528 whole entry, looked up): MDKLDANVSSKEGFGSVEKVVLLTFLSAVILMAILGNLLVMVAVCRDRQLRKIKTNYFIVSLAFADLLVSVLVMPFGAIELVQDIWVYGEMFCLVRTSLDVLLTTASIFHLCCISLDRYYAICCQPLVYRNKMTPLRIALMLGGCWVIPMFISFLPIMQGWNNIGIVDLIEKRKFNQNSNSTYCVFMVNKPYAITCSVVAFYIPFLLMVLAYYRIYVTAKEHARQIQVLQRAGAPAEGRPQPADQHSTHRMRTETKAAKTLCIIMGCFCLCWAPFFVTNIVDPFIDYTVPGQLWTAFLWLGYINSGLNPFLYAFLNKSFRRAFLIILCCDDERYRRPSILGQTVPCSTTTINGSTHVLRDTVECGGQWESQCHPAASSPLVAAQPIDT
Chain of rat Serotonin, 5-Hydroxytryptamine Receptor (5HT), Non-Selective Binding, Htr1a (gene 24473) (P19327 whole entry, looked up): as the sequence (P19327 whole entry, looked up) above
Chain of rat Adrenergic Receptor, Beta (Adrb), Non-selective Binding, Adrb1 (gene 24925) (P18090 whole entry, looked up): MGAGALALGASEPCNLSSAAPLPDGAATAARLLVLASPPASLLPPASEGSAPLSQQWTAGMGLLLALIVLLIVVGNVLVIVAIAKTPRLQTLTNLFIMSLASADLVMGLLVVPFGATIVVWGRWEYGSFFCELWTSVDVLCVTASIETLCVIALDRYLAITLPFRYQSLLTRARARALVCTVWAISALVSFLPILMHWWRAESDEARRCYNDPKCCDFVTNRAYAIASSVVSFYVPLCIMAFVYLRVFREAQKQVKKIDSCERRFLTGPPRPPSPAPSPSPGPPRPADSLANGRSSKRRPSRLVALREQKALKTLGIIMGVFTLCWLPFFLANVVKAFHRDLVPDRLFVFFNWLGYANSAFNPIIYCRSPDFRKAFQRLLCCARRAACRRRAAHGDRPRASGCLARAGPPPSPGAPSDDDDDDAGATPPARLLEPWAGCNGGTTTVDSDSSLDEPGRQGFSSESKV
Chain of human Opioid Receptor Delta 1 (Opiate D1), OPRD1 (gene 4985) (P41143 whole entry, looked up): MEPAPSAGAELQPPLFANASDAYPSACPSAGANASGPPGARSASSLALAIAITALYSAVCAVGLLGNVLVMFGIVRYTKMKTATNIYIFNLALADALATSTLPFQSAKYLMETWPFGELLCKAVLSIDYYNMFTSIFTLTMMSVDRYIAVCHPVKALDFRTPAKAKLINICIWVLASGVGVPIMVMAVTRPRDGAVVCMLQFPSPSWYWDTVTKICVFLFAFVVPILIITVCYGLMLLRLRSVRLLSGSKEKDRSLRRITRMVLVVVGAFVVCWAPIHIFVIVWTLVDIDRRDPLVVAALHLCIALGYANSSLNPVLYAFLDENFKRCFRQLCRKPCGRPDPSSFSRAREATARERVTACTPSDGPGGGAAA
Chain of rat Adrenergic, Alpha 1A Receptor (Adra1A), Adra1a (gene 29412) (P43140 whole entry, looked up): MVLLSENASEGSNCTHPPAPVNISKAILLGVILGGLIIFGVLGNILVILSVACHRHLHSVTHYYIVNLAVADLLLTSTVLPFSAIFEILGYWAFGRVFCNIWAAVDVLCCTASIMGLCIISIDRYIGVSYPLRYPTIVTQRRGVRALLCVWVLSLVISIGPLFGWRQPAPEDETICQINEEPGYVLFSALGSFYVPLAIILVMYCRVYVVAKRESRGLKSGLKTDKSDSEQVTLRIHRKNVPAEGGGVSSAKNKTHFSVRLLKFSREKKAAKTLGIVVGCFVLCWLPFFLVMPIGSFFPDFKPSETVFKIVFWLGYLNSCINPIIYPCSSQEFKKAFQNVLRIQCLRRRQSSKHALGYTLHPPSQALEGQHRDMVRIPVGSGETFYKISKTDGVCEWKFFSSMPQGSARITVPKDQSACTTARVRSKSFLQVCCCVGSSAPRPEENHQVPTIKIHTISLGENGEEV
Chain of human Thromboxane A2 Receptor (TXA2), TBXA2R (gene 6915) (P21731 whole entry, looked up): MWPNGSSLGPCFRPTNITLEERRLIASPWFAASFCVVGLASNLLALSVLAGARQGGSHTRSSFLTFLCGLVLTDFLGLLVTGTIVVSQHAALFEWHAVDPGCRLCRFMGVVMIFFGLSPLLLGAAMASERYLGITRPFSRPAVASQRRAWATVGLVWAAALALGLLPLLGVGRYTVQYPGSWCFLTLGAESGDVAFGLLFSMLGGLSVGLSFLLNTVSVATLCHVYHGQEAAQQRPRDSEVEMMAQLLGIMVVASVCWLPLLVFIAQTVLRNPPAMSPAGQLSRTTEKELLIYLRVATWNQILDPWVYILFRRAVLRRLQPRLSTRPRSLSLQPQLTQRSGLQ
Chain of human Opioid Receptor Mu (Opiate Mu), OPRM1 (gene 4988) (P35372 whole entry, looked up): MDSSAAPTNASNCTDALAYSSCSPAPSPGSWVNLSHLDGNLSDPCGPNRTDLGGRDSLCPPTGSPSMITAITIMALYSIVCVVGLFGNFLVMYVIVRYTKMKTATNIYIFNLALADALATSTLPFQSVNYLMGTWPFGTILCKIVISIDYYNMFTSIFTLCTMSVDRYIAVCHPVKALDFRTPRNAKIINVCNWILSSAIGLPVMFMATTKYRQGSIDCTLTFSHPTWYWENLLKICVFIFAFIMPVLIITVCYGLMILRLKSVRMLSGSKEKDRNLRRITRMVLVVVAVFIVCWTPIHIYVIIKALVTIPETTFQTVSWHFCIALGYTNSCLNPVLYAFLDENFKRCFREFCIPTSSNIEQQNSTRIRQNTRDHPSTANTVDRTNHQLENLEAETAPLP
Chain of human Neurotensin Receptor (NTS), NTSR1 (gene 4923) (P30989 whole entry, looked up): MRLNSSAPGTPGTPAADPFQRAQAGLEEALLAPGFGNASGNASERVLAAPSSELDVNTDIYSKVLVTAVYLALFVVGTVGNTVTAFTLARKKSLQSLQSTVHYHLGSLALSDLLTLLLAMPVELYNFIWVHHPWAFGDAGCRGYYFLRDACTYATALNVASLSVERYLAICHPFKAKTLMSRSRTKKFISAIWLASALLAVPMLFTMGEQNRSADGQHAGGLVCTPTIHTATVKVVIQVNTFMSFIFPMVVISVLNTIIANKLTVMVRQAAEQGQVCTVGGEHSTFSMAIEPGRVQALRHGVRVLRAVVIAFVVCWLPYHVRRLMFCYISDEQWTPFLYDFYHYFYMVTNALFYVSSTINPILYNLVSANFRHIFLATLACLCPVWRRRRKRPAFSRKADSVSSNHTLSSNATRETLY
Chain of mouse Cholecystokinin, CCK1 Receptor (CCKA), Cckar (gene 12425) (O08786 whole entry, looked up): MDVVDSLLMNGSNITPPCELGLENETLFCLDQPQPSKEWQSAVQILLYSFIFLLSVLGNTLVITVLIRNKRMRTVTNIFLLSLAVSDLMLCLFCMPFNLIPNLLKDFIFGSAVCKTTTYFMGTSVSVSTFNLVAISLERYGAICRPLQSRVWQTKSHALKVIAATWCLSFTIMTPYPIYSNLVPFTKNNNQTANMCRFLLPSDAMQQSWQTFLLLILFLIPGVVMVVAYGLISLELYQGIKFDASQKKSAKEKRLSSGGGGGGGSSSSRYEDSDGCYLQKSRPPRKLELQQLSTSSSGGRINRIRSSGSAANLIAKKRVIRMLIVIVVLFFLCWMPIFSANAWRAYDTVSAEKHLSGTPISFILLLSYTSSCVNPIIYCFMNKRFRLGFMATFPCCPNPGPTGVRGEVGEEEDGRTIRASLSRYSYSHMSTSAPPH

CCCCCCCCN(C)C
AC50 [1]: 16.7 µM (active)
outcome [2]: inactive

O=c1[nH]cnc2c1ncn2[C@H]1CC[C@@H](CO)O1
outcome [3]: inactive

NC(=O)NN=Cc1ccc([N+](=O)[O-])o1
outcome [4]: inactive

CCCCCCCC1CCC(=O)O1 (stereo not given)
outcome [5]: inactive
outcome [6]: inactive
outcome [4]: inactive

O=C(O)c1ccc2c(c1)nc(C(=O)NC1CCN(C3CC3)CC1)n2Cc1cc(-c2ccc(Cl)s2)on1
outcome [7]: inactive
outcome [5]: inactive
AC50 [2]: 3.26 µM (active)

CC(C)C(=O)Nc1ccc([N+](=O)[O-])c(C(F)(F)F)c1
AC50 [8]: 4.96 µM (active)
outcome [9]: inactive
outcome [10]: inactive
AC50 [11]: 6.71 µM (active)

c1ccc(C(O[C@@H]2CCCN(CCc3ccc4c(c3)OCO4)C2)c2ccccc2)cc1
AC50 [12]: 5.79 µM (active)
AC50 [7]: 19.4 µM (active)
AC50 [5]: 9.62 µM (active)
AC50 [10]: 5.08 µM (active)
AC50 [13]: 5.65 µM (active)
outcome [14]: inactive
AC50 [11]: 3.4 µM (active)
AC50 [3]: 5.63 µM (active)
AC50 [6]: 11.3 µM (active)
AC50 [15]: 17 µM (active)
AC50 [2]: 19.5 µM (active)
